This is an account of results in PubChem BioAssay AID590 (National Center for Advancing Translational Sciences (NCATS), 2007).

Out of some 59,000 compounds screened, about 6,500 (11%) were called active. Not shown: some 15% with an inconclusive outcome. Cut-off read from the data, not from the text of the source: active = max dye-equivalent concentration above about 10 nM; inconclusive = mostly about 1.1 nM to 9.6 nM; inactive = weaker than that. This excerpt belongs to a sample that is enriched for actives.

The experiment can be described thus: qHTS Assay for Spectroscopic Profiling in A350 Spectral Region. Particulars: Compound autofluorescence, 340/450 nm, Alexa 350 dye-equivalents; stronger effect = higher value.
Consider `Cc1ccc(-c2c3c(=O)n(C)c(=O)n(C)c3cn2-n2cnnc2)cc1`, for which the max dye-equivalent concentration entry is “inactive”.

`COC(=O)C1=C(C)NC2=C(C(=O)c3ccccc32)C1c1ccc(-c2ccc(C(=O)O)cc2)o1` (configuration not stated): the max dye-equivalent concentration entry was “inactive”.

In the case of `O=C(CCC(=O)N1CCN(S(=O)(=O)c2ccccc2)CC1)NC1CCCc2ccccc21` (configuration not stated), the max dye-equivalent concentration result is “inactive”.

As to `Cc1ccc(C(=O)Nc2ccccc2C(=O)NC2CCCCC2)cc1S(=O)(=O)N1CCOCC1`, the max dye-equivalent concentration result was “inactive”.

Take `CCOc1ccccc1C(=O)NCCCn1ccnc1`: the max dye-equivalent concentration entry was “inactive”.

`CCCN1C2=C(C(=O)CCC2)C(c2ccc(O)c(Br)c2)C2=C1CCCC2=O`: the max dye-equivalent concentration is 81 nM (active).

As for `CC(=O)c1ccc(-n2nnnc2SCC(=O)N2CCN(C(=O)c3ccco3)CC2)cc1`, the max dye-equivalent concentration entry was “inactive”.

`CCCC(=O)Nc1ccc(C(=O)NCCCn2ccnc2)cc1`: the max dye-equivalent concentration result was “inactive”.

`COC(=O)c1ccc(C2CC(=O)Nc3cc(OC)c(OC)cc32)cc1` (configuration not stated): the max dye-equivalent concentration result is “inactive”.

Turning to `c1ccc(-c2cn3cccnc3n2)cc1`, the max dye-equivalent concentration was 4800 nM (active).

Turning to `CCOC(=O)c1cnc(SCC(=O)NCc2ccco2)nc1N`, the max dye-equivalent concentration result is “inactive”.

Regarding `CCCCCN(C(=O)NC(=O)Nc1ccccc1C)S(C)(=O)=O`, the max dye-equivalent concentration entry is “inactive”.

As for `CCOC(=O)N1CCN(C(=O)c2cn(C)c3ccc(S(=O)(=O)N4CCCC4)cc3c2=O)CC1`, the max dye-equivalent concentration entry was “inactive”.

As to `CCCn1nnc2sc3c(c2c1=O)CCC(C)C3` (configuration not stated), the max dye-equivalent concentration is 32 nM (active).

As to `CC(C[N+](C)(C)C)OC(N)=O` (configuration not stated), the max dye-equivalent concentration entry was “inactive”.

With `CCOc1cc(CO)ccc1OCC(=O)N1CCCCC1`, the max dye-equivalent concentration result is “inactive”.

Turning to `O=c1ccc2cc(S(=O)(=O)N3CCN(c4ccccc4)CC3)ccc2o1`, the max dye-equivalent concentration entry was “inactive”.

In the case of `C(=C\c1ccccc1)/CSc1nnc(-c2cccnc2)n1Cc1ccco1`, the max dye-equivalent concentration result is “inactive”.

Turning to `O=C(CCCN1C(=O)CCC1=O)Nc1ccc(Cl)c(C(F)(F)F)c1`, the max dye-equivalent concentration result was “inactive”.

In the case of `COc1ccccc1-c1nc(NCCNC(C)=O)c2ccccc2n1`, the max dye-equivalent concentration entry was “inactive”.

Consider `COC(=O)[C@H](Cc1ccccc1)NC(=O)N1CC(C)OC(C)C1` (some centres not stated), for which the max dye-equivalent concentration result was “inactive”.

In the case of `Cc1cc(Cl)c(S(=O)(=O)NCC2CCCO2)cc1OCC(N)=O` (configuration not stated), the max dye-equivalent concentration entry was “inactive”.

For the compound `O=C(NCCN1CCOCC1)c1c(F)c(F)c(F)c(F)c1F`, the max dye-equivalent concentration result was “inactive”.

In the case of `CCN(CC)S(=O)(=O)c1ccc(NC(=O)CN(c2cccc(F)c2)S(C)(=O)=O)cc1`, the max dye-equivalent concentration entry is “inactive”.

For `CCOC(=O)CSc1nnc(CNc2ccc(F)cc2)o1`, the max dye-equivalent concentration entry was “inactive”.

Take `Cc1nc2c(c(=O)n1Cc1ccco1)c1nc3ccccc3nc1n2Cc1ccccc1`: the max dye-equivalent concentration is 110 nM (active).

For the compound `Cc1cc(C)c(C#N)c(SCS(=O)c2ccc(C(C)(C)C)cc2)n1` (configuration not stated), the max dye-equivalent concentration result was “inactive”.

As for `COc1ccc(Cl)cc1S(=O)(=O)Nc1cccc(C(=O)O)c1`, the max dye-equivalent concentration result was “inactive”.

In the case of `CCOc1ccc(-c2nnc3ccc(SC)nn23)cc1`, the max dye-equivalent concentration is 12 nM (active).

As for `Cc1ccc2cccc(O)c2[n+]1[O-]`, the max dye-equivalent concentration is 16 nM (active).

Take `COc1ccc(OCc2ccc(-c3nc4ccccc4c(=O)n3N)o2)cc1`: the max dye-equivalent concentration entry was “inactive”.

Regarding `Cn1cc(-c2nc3cncnc3n(-c3ccccc3)c2=O)c2ccccc21`, the max dye-equivalent concentration entry is “inactive”.

With `COCCn1c(=O)c(-c2cccs2)nc2cnc(N3CCN(C)CC3)nc21`, the max dye-equivalent concentration is 17 nM (active).

With `NC[C@@H]1O[C@H](O[C@@H]2[C@H](O[C@@H]3O[C@H](CO)[C@@H](COC[C@H]4O[C@@H](CN)[C@@H](O)[C@@H](O)[C@@H]4N)[C@@H]3O)[C@@H](O)[C@@H](N)C[C@H]2N)[C@@H](N)[C@H](O)[C@@H]1O`, the max dye-equivalent concentration entry was “inactive”.

With `COC(=O)Nc1nc2ccc(Sc3ccccc3)cc2[nH]1`, the max dye-equivalent concentration is 16 nM (active).

Turning to `c1cncc(CNc2ccnc(-c3ccc4c(c3)OCO4)n2)c1`, the max dye-equivalent concentration is 15 nM (active).

Turning to `COc1ccc2c(=O)cc(-c3ccccc3)oc2c1O`, the max dye-equivalent concentration entry was “inactive”.

Consider `O=C(Nc1cccc(F)c1)N1CCC2(CC1)CCN(S(=O)(=O)c1ccccc1)CC2`, for which the max dye-equivalent concentration entry is “inactive”.

As to `NC(=O)COc1ccc2c3c(c(=O)oc2c1)CCCCC3`, the max dye-equivalent concentration is 29 nM (active).

On to `CCOC(=O)c1ccc(CS(=O)c2ccc(Cl)cc2)o1` (configuration not stated), for which the max dye-equivalent concentration entry is “inactive”.

On to `O=C(c1cc(-c2cccs2)on1)N1CCCCC1`, for which the max dye-equivalent concentration entry was “inactive”.

As for `COc1ccc2[nH]c3cc4c(=O)c5cc(OC)ccc5[nH]c4cc3c(=O)c2c1`, the max dye-equivalent concentration result was “inactive”.

As to `O=C(O)c1ccc(C(=O)O)c2c(C(=O)O)ccc(C(=O)O)c12`, the max dye-equivalent concentration result was “inactive”.

For `Cc1cc(C)cc(N(C(C)C(=O)Nc2c(C)n(C)n(-c3ccccc3)c2=O)S(C)(=O)=O)c1` (configuration not stated), the max dye-equivalent concentration result is “inactive”.

In the case of `CN(C)CC/C=C1\c2ccccc2CSc2ccccc21`, the max dye-equivalent concentration result was “inactive”.

On to `COc1ccc(OCC(=O)N2CCN(C(=O)c3cccs3)CC2)cc1`, for which the max dye-equivalent concentration entry was “inactive”.

Take `CCOC(=O)c1[nH]cnc1C(=O)NC1CCCCC1`: the max dye-equivalent concentration result is “inactive”.

For `COCCn1c(=O)c(-c2ccc(OC)cc2)nc2cnc(Oc3cccc(Cl)c3)nc21`, the max dye-equivalent concentration is 13 nM (active).

As for `Cc1[nH]c2ccccc2c1C(=O)CSCC(=O)O`, the max dye-equivalent concentration entry was “inactive”.

Consider `CCC(=O)N(Cc1cc2cc(OC)ccc2[nH]c1=O)c1ccccc1C`, for which the max dye-equivalent concentration is 170 nM (active).

`Oc1ccc2nc(Cc3ccccc3)[nH]c2c1`: the max dye-equivalent concentration entry is “inactive”.

In the case of `CCCC(=O)Nc1nnc(CC(=O)OCC)s1`, the max dye-equivalent concentration result is “inactive”.

In the case of `Cc1cc(Cl)ccc1N1C(=O)CC(SCCC(=O)O)C1=O` (configuration not stated), the max dye-equivalent concentration entry was “inactive”.

Regarding `COc1cccc(Nc2ncc3ncc(=O)n(C4CC4)c3n2)c1`, the max dye-equivalent concentration entry was “inactive”.

As for `CCOC(=O)NCc1ccc2c(c1)OCO2`, the max dye-equivalent concentration entry was “inactive”.

As for `O=S(=O)(c1ccccc1)N1CCC2(CC1)CN(Cc1nccs1)C2`, the max dye-equivalent concentration entry is “inactive”.

For `Cc1ccc(Cc2nc(-c3cccc(C)c3)no2)cc1`, the max dye-equivalent concentration result is “inactive”.

In the case of `COCCn1c(CN2CCC(Cc3ccccc3)CC2)nc2c1c(=O)n(C)c(=O)n2C`, the max dye-equivalent concentration result was “inactive”.

With `O=C(c1csnn1)N1CCC2(CCN(Cc3nccs3)CC2)CC1`, the max dye-equivalent concentration result is “inactive”.

On to `CC1(C)CC(=O)NC=C(c2ccccc2)C1`, for which the max dye-equivalent concentration result is “inactive”.

As for `COc1ccc(COC(=O)c2n[nH]c3ccccc23)cc1F`, the max dye-equivalent concentration result is “inactive”.

Consider `O=C(CSc1nnc(-c2c[nH]c3ccccc23)n1-c1ccc(F)cc1)NCc1ccco1`, for which the max dye-equivalent concentration entry was “inactive”.

For `CCCN1Cc2cccc(C(=O)NCc3ccccc3)c2C1=O`, the max dye-equivalent concentration entry is “inactive”.

Turning to `C=CCn1c(COc2ccccc2F)nnc1SCC(=O)N1CC(=O)Nc2ccccc21`, the max dye-equivalent concentration entry was “inactive”.

For the compound `COc1ccc(-c2nc(-c3ccccc3)no2)c(OC)c1`, the max dye-equivalent concentration result is “inactive”.

Turning to `CCOC(=O)N1CCC(O)(c2cc(C)c(C)cc2C)CC1`, the max dye-equivalent concentration entry was “inactive”.

As to `CC(=O)OCc1cc(=O)n(C)c(=O)n1C`, the max dye-equivalent concentration result is “inactive”.
